TbPYK inhibitor = inhibitors of Trypanosoma brucei pyruvate kinase. TbPYK enzyme, Kinase-Glo Plus ATP luminescence, 45 min. Q57TT1. Potency, µM (doses to about 76.8 µM), hits mostly inhibitors. hit rate 0.12% among 410,000. AID 624173; note: nearly all actives have a fitted effect of over 50% in size
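TbPYK + substrate in 50 mM TEA pH 7.2, 100 mM KCl, 10 mM MgCl2, 0.05% BSA, 0.01% Tween-20; cpd pinned; ADP 130 uM final; 45 min RT; Kinase-Glo Plus 10 min; luminescence endpoint.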
Sm TGR inh = S. mansoni TGR enzyme inhibition | purified TGR, DTNB reduction, TNB absorbance 405 nm | Potency, µM (top dose mostly 114 µM), usual class: inhibitors | hit rate 3% among 360,000; note: nearly all actives have a fitted effect of over 60% in size
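Kinetic colorimetric format: TGR-catalysed, NADPH-driven DTNB reduction monitored via TNB absorbance. Enzyme dispensed at 20 nM; compound exposure 15 min at room temperature before reaction start.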
AmpC no deterg = AmpC beta-lactamase inhibition without detergent; Potency, µM (doses to about 57.1 µM), usual class: inhibitors; AmpC nitrocefin hydrolysis, absorbance 480 nm, 0.0001% Triton; hit rate 0.52% among 330,000; note: nearly all actives have a fitted effect of over 20% in size
Target sequence (P00811 whole entry, looked up): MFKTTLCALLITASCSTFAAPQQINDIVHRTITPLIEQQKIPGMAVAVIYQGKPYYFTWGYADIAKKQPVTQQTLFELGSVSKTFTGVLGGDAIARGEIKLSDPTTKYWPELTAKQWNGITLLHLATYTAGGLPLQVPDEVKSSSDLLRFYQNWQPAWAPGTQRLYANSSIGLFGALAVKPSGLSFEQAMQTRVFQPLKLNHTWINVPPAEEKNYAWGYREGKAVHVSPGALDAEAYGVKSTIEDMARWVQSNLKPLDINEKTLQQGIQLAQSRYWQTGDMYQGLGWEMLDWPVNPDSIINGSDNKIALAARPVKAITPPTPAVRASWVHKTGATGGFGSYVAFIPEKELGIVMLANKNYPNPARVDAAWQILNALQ
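AmpC (5.3 nM in the dispensed reagent) in 20 mM phosphate pH 7.0 with 0.01% (detergent screen) or 0.0001% Triton X-100 was preincubated with compounds for 15 min at room temperature. Nitrocefin was then added from an 800 uM solution, and hydrolysis was followed at 480 nm.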
AmpC detergent = inhibitors of E. coli AmpC beta-lactamase with detergent; AmpC hydrolysis of nitrocefin, absorbance 480 nm, 0.01% Triton; P00811; hit rate 0.041% among 370,000; Potency, µM (top dose mostly 114 µM), actives largely listed as inhibitors; note: nearly all actives have a fitted effect of over 25% in size
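AmpC (5.3 nM in the dispensed reagent) in 20 mM phosphate pH 7.0 with 0.01% (detergent screen) or 0.0001% Triton X-100 was preincubated with compounds for 15 min at room temperature. Nitrocefin was then added from an 800 uM solution, and hydrolysis was followed at 480 nm.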
SARS PLP yeast = SARS-CoV PLP inhibition in yeast | S. cerevisiae expressing SARS-CoV PLpro, growth rescue | Potency, µM (series often up to 32.9 µM), usual class: activators | hit rate 0.19% among 330,000 | AID 485353; calls by dose curve; note: nearly all actives have a fitted effect of over 55% in size
RE007 growth inh = less growth of the S. pombe RE007 Vpr strain | S. pombe RE007 Vpr strain, BacTiter-Glo ATP luminescence, 24 h | Potency, µM (doses to about 92.2 µM), most hits filed as inhibitors | hit rate 0.21% among 360,000 | AID 651644; active = well fitted falling curve with a large enough effect; inconclusive = small, poorly fitted or top-dose-only effect; inactive = no such curve, though single readings can be large or run the other way; note: nearly all actives have a fitted effect of over 50% in size
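Fission yeast RE007 carrying one integrated HIV-1 vpr copy, seeded at OD 0.01 in PMG+AL medium with 23 nL pinned compound. Grown 24 h at 30 degrees; viability read by BacTiter-Glo luminescence after 5 min.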
Of the large screens only hits and unclear results are named; the others gave an inactive call. Compounds with a hit are over-represented: about 3.3% of the library has one in this group of screens. Unless noted, calls come from the whole dose curve; as a rule, active = well fitted curve in the direction sought with a large enough effect; inconclusive = small, poorly fitted or top-dose-only effect, or another doubt; inactive = no such curve, though single readings can be large; an effect the other way counts as inactive or inconclusive.

O=C(CCS(=O)CCC(=O)NCc1ccccc1)NCc1ccccc1	none
CCN1CCOC(CC(=O)Nc2ccc([N+](=O)[O-])cc2)C1=O (stereo not given)	Sm TGR inh 20µM, RE007 growth inh 45µM
CCOc1cccc(N2C(=O)CC(N3CCC(C(N)=O)(N4CCCCC4)CC3)C2=O)c1 (stereo not given)	Sm TGR inh 45µM, AmpC detergent inconclusive
CC(=O)Oc1ccc(N2C(=O)C3C4C=CC(O4)C3C2=O)cc1 (stereo not given)	Sm TGR inh 7.1µM, RE007 growth inh inconclusive
Cc1ccc(N(C(=O)Cn2nnc3ccccc32)C(C(=O)NCc2ccco2)c2ccc(C)o2)cc1 (stereo not given)	Sm TGR inh inconclusive, AmpC detergent inconclusive
CCOC(=O)c1c(C)[nH]c(C)c1S(=O)(=O)N1CCC(C(=O)Nc2ccc(C)c(N(C)C)c2)CC1	none (no result: AmpC no deterg, SARS PLP yeast, RE007 growth inh)
COc1ccccc1N1CCN(S(=O)(=O)c2ccc(-c3cc(C(F)(F)F)on3)s2)CC1	none (no result: AmpC no deterg, SARS PLP yeast, RE007 growth inh)
CC(=O)N1[C@H](Cc2ccccc2)C=C[C@]1(C)C(=O)NCc1ccc(C)o1	Sm TGR inh 8.91µM, SARS PLP yeast inconclusive
CC(=O)Oc1ccc(N2C(=O)CC(N3CCOCC3)C2=O)cc1 (stereo not given)	Sm TGR inh 22µM
O=C(NC(=S)NNC(=O)[C@H]1C[C@@H]1c1ccccc1)c1ccc(F)cc1	TbPYK inhibitor inconclusive, Sm TGR inh inconclusive
O=[As](O)(O)c1ccc(N=Nc2ccc(O)cc2)cc1	Sm TGR inh 50.1µM (no result: RE007 growth inh)
Cn1c(=O)c(N)c2c3c(c(Br)ccc31)C(=O)c1ccccc1-2	Sm TGR inh 12.6µM
N#Cc1c2c(c(N3CCN(c4ccccn4)CC3)n3c1nc1ccccc13)CCC2	Sm TGR inh 39.8µM, AmpC detergent inconclusive (no result: TbPYK inhibitor, RE007 growth inh)
CCOC(=O)c1ccc(N2C(=O)CC(NC3CCN(C(=O)c4cccc(Cl)c4)CC3)C2=O)cc1 (stereo not given)	Sm TGR inh 50µM, AmpC detergent inconclusive
CCOc1cc(C(=O)Nc2cc(C)ccn2)cc(OCC)c1OCC	AmpC detergent inconclusive
O=c1c2[nH]c3ccccc3c2nc2n1CCCS2	none
Cc1ccc(C(C(=O)NCc2ccco2)N(CCc2ccccc2)C(=O)Cn2nnc3ccccc32)o1 (stereo not given)	none
Cc1cc(C)c(S(=O)(=O)Nc2ccc(O)cc2)cc1C	none
O=C1c2ccccc2NC(c2ccc(Cl)cc2Cl)N1O (stereo not given)	SARS PLP yeast 14µM, RE007 growth inh inconclusive
CCOC(=O)N1CCC(NC(=O)c2ccc3c(c2)N(Cc2ccc(Cl)cc2)C(=O)c2ccccc2S3=O)CC1 (stereo not given)	none (no result: AmpC no deterg, SARS PLP yeast, RE007 growth inh)
Cc1cc(O)c(C(c2ccccc2Cl)N2CCN(c3ccccc3)CC2)c(=O)n1Cc1ccco1 (stereo not given)	Sm TGR inh 2.8µM (no result: AmpC no deterg, SARS PLP yeast, RE007 growth inh)
CC1(C)CC(CC(=O)Nc2ccc([N+](=O)[O-])cc2)C(=O)O1 (stereo not given)	none
CCCCCN1C(C(=O)c2ccccc2)=C(NC(=O)c2ccccc2Cl)c2ccccc2S1(=O)=O	none (no result: AmpC no deterg, SARS PLP yeast, RE007 growth inh)
COC(=O)C/C=C/[C@@H](C)[C@@H](/C=N/OC[C@@H](C)[C@H](OCc1ccccc1)C(C)C)NS(=O)(=O)c1ccc(C)cc1	AmpC no deterg 28.2µM, AmpC detergent inconclusive (no result: TbPYK inhibitor, RE007 growth inh)
Cc1cc(C)c(S(=O)(=O)Nc2cc(SCC(=O)O)c(O)c3ccccc23)cc1C	TbPYK inhibitor 10µM, Sm TGR inh 8.9µM
Cc1ccc2nc(NNC(=O)c3ccc(S(=O)(=O)N4CCc5ccccc5C4)cc3)sc2c1	AmpC no deterg inconclusive, AmpC detergent inconclusive, SARS PLP yeast 5µM
Cc1ccc(C(C(=O)NCc2ccco2)N(C(=O)Cn2nnc3ccccc32)c2ccccc2)o1 (stereo not given)	Sm TGR inh 50µM, AmpC detergent inconclusive
O=C(CC1OCC2CCCN2C1=O)Nc1ccc([N+](=O)[O-])cc1 (stereo not given)	Sm TGR inh 25µM, RE007 growth inh inconclusive
COc1ccc(NS(=O)(=O)c2ccc3nc(COc4ccc5ccccc5c4)[nH]c3c2)cc1	none
COC(=O)c1ccc(NC(=O)c2nc(S(=O)(=O)Cc3cccc(C)c3)ncc2Cl)cc1	Sm TGR inh 6.31µM
CCOC(=O)N1CCC(NC(=O)c2cnn(-c3ccc(OC)cc3)c2C2CCN(C(=O)OC(C)(C)C)CC2)CC1	none (no result: AmpC no deterg, SARS PLP yeast, RE007 growth inh)
O=C1CC(N2CCN(c3ccccc3)CC2)C(=O)N1c1ccc2c(c1)OCO2 (stereo not given)	none
Cc1cc(C(=O)COC(=O)c2ccc([N+](=O)[O-])o2)c(C)n1CC1CCCO1 (stereo not given)	Sm TGR inh 35µM
CCOc1ccccc1CN1CCN(Cc2ccc3cccc(OC)c3n2)CC1CCO (stereo not given)	Sm TGR inh 25.1µM
C/C(=N\NC(=O)c1ccccc1)c1c(O)n(Cc2ccccc2)c(=O)[nH]c1=O	none
Cc1ccc(-c2nc3n(n2)Cc2ccccc2-3)cc1	RE007 growth inh inconclusive
COc1ccc(-n2nc(C(=O)Nc3ccccc3OC)c3c4ccccc4n(C)c3c2=O)cc1Cl	none (no result: AmpC no deterg, SARS PLP yeast, RE007 growth inh)
Cc1ccccc1-c1nc(CS(=O)(=O)CC(=O)N2CCCCC2)c(C)o1	Sm TGR inh 22µM
CCCCCc1c(C)c(C#N)c2nc3ccccc3n2c1-n1ccnc1C	none
COc1c(C)cc(C(=O)C2CCCN(C3CCOCC3)C2)cc1C (stereo not given)	Sm TGR inh 13µM
CCC(=O)NC(NC(=S)Nc1cccc2cccnc12)C(Cl)(Cl)Cl (stereo not given)	AmpC detergent inconclusive
Cc1ccc(C)c(Cn2c(=O)c3c(nc4n3CCN4c3ccc(F)cc3)n(C)c2=O)c1	none (no result: AmpC no deterg, SARS PLP yeast, RE007 growth inh)
Cc1ccc2c(CNCCc3ccco3)c(C(=O)O)n(Cc3ccc(F)cc3)c2c1	Sm TGR inh 40µM (no result: AmpC no deterg, SARS PLP yeast, RE007 growth inh)
CCOc1cccc(N2C(=O)CC(N(CCc3ccc(OC)c(OC)c3)C(=O)CC)C2=O)c1 (stereo not given)	none

High-throughput results (PubChem)
